The record followed here is ChEMBL document CHEMBL3988442, “University of Dundee, Small-Polar-MMV Screening Library” (2021).

Structures are written as SMILES. For some of these results: Results with a measured potency or affinity are listed apart.

Parameters in all cases: scale not given: direction of the effect not stated beside the values
In assay [1] the target is Protein translocase subunit SecA (Escherichia coli (strain K12)) (UniProt P10408). Put plainly: Assay to Identify E. coli SecA ATPase Inhibitors. The format is functional. The following applies: 30 µM.
Protein translocase subunit SecA (Escherichia coli (strain K12)), sequence (P10408 whole entry): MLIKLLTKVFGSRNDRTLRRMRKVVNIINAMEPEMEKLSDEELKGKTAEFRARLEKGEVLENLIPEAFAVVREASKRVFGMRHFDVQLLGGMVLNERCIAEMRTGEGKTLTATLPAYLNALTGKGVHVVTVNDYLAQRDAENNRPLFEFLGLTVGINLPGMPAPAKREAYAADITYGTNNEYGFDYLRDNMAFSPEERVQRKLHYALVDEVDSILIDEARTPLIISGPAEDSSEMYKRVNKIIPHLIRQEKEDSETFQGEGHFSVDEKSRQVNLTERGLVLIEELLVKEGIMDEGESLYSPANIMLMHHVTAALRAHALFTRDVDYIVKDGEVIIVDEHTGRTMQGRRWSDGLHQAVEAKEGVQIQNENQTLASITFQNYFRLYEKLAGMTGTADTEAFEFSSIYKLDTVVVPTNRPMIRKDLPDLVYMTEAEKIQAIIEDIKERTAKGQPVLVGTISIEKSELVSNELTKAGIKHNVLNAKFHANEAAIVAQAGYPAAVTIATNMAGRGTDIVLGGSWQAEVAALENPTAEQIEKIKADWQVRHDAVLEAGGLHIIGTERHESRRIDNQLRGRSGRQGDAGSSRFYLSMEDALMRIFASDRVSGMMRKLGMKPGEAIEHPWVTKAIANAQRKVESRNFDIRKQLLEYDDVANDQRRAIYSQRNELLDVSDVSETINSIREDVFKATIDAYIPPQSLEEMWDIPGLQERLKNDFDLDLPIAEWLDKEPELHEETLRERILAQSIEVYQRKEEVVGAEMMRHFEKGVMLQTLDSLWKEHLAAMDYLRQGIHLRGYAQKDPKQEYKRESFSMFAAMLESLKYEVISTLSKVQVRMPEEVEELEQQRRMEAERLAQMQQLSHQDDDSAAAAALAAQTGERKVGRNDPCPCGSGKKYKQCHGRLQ
For assay [2], the target named is T1, Ubiquitin-activating enzyme e1, putative (Leishmania donovani (strain BPK282A1)) (UniProt E9BSI1).
T1 sequence (whole entry): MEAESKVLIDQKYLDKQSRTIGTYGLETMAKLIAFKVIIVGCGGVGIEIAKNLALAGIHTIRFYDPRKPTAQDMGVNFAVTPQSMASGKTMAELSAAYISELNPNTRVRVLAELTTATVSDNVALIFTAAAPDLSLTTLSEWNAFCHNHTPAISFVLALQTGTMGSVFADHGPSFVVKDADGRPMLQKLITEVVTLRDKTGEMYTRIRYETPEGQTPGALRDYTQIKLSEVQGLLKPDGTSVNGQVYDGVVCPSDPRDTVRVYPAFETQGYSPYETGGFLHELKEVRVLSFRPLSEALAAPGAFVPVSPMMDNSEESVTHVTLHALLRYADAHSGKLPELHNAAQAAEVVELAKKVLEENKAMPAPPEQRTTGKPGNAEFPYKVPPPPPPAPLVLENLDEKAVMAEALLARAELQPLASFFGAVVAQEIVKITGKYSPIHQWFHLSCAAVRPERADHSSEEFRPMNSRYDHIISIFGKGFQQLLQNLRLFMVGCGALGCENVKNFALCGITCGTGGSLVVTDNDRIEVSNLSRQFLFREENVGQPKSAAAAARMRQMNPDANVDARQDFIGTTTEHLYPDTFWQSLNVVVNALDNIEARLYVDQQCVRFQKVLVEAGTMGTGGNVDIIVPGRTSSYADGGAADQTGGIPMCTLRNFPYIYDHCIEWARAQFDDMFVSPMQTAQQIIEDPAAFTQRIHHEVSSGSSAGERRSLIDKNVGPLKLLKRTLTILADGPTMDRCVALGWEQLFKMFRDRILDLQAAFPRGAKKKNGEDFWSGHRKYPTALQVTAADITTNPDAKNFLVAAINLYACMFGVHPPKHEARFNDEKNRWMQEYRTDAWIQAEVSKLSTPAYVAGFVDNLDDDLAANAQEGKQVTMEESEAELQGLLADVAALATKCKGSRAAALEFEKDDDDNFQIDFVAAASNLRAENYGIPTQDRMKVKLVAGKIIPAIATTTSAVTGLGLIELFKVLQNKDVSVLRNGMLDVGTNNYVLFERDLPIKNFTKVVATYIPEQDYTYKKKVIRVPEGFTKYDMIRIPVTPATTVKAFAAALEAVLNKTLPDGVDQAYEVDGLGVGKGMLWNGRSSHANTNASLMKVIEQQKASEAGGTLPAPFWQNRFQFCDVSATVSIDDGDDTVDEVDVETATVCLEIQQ
The assay is described as follows: Leishmania donovani Ubiquitin Activating Enzyme (LdE1). The format is functional. As to conditions: 30 µM.

Assay [3] addresses AMP-activated protein kinase, AMPK (Homo sapiens) (UniProt P54646+O43741+P54619+Q9UGJ0+Q9Y478+Q13131+Q9UGI9). The assay is described as follows: AMP-dependent Kinase enzyme assay. An in vitro enzyme assay that detects ADP turnover that is directly proportional to AMPK activity. This uses naive AMPK that is activated during the assay with MK-8722. The following applies: 30 µM. The format is functional.

Assay [4] deals with Sialic acid-binding Ig-like lectin 9 (Homo sapiens) (UniProt Q9Y336). Put plainly: Hs-Siglec9 ALPHAscreen SOP 20170721. As to conditions: 10 µM. In general terms: In Alpha technology, singlet oxygen from a donor bead excites a nearby acceptor bead.
Sialic acid-binding Ig-like lectin 9 (Homo sapiens), sequence (Q9Y336 whole entry): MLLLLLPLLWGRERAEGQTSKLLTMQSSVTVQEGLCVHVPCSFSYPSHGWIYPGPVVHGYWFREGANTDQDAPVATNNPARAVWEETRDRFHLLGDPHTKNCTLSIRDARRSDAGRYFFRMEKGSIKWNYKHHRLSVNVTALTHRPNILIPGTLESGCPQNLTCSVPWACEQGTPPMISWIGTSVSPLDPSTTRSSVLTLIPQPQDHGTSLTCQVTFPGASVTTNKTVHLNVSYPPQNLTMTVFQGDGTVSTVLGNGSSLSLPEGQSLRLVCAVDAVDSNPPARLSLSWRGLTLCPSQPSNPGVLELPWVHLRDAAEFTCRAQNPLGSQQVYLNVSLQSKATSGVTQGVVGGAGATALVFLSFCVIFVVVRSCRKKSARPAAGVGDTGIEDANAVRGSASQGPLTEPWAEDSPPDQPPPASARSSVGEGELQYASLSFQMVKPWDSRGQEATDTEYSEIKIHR
The test system of the next assay is Trypanosoma cruzi. The assay is described as follows: Trypanosoma cruzi phosphomannomutase and mannose-1-phosphate guanylyltransferase assay. The format is functional. As to conditions: 10 µM.
Assay [5] addresses T2, Arginase-2, mitochondrial (Homo sapiens) (UniProt P78540).
T2 sequence (whole entry): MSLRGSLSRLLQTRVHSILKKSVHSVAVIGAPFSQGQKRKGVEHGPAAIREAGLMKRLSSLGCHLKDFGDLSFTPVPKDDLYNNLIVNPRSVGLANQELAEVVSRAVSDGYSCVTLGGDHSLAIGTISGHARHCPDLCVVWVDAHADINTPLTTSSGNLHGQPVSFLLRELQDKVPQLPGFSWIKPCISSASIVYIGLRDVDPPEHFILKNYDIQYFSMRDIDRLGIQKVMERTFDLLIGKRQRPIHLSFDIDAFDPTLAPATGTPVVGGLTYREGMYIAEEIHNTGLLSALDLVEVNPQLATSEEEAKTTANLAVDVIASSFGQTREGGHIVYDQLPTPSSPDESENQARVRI
The assay is described as follows: in vitro enzyme assay to detect the production of urea directly proportional to the activity of Arginase II. Note: in the data most compounds retested in dose-response had high values. The format is functional. As to conditions: 33.3 µM.

Assay [6] deals with T3, Proteasome subunit beta (Trypanosoma cruzi) (UniProt O96673).
T3 sequence (whole entry): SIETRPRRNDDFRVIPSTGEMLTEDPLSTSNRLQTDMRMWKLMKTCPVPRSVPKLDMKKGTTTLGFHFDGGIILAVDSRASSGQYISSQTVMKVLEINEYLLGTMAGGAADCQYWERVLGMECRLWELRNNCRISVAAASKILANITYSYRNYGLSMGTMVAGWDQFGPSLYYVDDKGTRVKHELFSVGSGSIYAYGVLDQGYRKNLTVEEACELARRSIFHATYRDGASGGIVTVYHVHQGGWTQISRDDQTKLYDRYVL
The assay is described as follows: Trypanosoma cruzi proteasome chymotrypsin-like activity (TcProtChymo) assay. Note: in the data most compounds retested in dose-response had high values. The format is functional. As to conditions: 9.37 µM.

For another assay, the species on record is Homo sapiens. Put plainly: To identify inhibition of the IFN signalling (Jak-Stat) pathway via expression of an eGFP reporter gene under the control of an IFN-stimulated response element (ISRE) containing MxA promoter. The format is functional. As to conditions: 30 µM. Background: A reporter such as luciferase makes a cellular process visible.
Assay [7] has as its target T4, Tyrosyl-tRNA synthetase, putative (Trypanosoma cruzi (strain CL Brener)) (UniProt Q4DSP6).
T4 sequence (whole entry): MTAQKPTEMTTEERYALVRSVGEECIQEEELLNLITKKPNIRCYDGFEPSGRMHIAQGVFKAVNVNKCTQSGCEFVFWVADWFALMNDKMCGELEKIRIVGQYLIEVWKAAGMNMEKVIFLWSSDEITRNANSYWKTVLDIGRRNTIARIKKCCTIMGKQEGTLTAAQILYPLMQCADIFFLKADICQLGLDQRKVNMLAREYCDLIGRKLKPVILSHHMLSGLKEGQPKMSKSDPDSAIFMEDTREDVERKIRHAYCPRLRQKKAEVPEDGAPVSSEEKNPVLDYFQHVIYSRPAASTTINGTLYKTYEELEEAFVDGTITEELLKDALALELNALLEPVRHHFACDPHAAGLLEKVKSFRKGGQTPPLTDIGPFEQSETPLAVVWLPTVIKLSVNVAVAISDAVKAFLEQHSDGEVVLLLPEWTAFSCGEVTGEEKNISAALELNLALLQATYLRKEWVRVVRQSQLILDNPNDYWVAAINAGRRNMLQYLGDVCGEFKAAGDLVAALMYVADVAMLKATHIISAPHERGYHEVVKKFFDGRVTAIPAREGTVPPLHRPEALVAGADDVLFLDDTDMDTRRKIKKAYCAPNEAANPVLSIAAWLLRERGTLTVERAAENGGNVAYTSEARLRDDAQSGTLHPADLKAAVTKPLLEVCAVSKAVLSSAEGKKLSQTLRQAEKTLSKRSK
Put plainly: Trypanosoma cruzi tyrosyl tRNA synthetase (TcYRS) _High Tyrosine SOP. Note: in the data most compounds retested in dose-response had high values. The format is functional. The following applies: 30 µM.

Assay [8] addresses T4, Tyrosyl-tRNA synthetase, putative (Trypanosoma cruzi (strain CL Brener)). The assay is described as follows: Trypanosoma cruzi tyrosyl tRNA synthetase (TcYRS) SOP. The format is functional. As to conditions: 30 µM.
For assay [9], the target named is Chromo domain-containing protein 1 (Saccharomyces cerevisiae (strain ATCC 204508 / S288c) (Baker's yeast)) (UniProt P32657). The assay is described as follows: ScCHD-1 Enzyme Inhibition Assay. Note: in the data most compounds retested in dose-response had high values. The format is functional. The following applies: 30 µM.
Chromo domain-containing protein 1 (Saccharomyces cerevisiae (strain ATCC 204508 / S288c) (Baker's yeast)), sequence (P32657 whole entry, the tested form may be a part): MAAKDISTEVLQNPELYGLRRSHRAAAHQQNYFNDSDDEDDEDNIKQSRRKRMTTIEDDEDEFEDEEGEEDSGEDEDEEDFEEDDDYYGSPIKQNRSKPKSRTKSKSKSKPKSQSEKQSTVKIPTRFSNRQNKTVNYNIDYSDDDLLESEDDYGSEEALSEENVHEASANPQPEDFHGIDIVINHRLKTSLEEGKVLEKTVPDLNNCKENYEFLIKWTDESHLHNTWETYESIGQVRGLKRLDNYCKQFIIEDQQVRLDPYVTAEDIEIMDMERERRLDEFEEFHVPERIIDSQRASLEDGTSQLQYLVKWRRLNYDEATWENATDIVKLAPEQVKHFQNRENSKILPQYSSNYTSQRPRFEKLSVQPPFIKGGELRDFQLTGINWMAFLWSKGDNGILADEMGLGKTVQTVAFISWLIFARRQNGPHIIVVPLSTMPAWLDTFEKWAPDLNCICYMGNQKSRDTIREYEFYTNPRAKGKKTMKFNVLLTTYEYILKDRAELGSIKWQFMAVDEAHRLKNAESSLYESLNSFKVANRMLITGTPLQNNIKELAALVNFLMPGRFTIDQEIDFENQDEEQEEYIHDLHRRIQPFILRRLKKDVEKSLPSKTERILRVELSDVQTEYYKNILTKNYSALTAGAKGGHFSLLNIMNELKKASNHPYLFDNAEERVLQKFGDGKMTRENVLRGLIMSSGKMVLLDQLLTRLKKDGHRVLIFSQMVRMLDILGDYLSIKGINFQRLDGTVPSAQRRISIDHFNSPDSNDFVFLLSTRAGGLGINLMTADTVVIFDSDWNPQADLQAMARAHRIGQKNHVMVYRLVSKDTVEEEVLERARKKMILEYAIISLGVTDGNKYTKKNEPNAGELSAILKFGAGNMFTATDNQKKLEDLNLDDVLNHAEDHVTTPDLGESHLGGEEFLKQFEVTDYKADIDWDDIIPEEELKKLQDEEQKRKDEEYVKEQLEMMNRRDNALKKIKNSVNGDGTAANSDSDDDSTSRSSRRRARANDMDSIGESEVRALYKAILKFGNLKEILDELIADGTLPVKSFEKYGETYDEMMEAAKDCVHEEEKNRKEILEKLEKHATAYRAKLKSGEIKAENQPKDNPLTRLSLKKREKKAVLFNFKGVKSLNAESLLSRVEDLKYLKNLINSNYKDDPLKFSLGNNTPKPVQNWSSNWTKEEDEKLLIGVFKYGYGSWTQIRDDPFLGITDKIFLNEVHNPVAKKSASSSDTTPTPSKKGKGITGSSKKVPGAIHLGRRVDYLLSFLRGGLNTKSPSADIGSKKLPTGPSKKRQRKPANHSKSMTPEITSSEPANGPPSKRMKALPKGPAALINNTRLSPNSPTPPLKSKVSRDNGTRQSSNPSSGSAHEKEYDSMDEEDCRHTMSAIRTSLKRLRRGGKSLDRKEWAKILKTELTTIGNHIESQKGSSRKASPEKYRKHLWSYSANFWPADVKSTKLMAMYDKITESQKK

Consider `CCc1ccccc1CN1CC[C@@H](NC(=O)c2cccnc2)[C@H](O)C1`, for which the Percent Effect in assay [1] was -2.67%; in assay [2], 1.39%; in assay [3], -0.714%; in [4] it was 6.65%; in the assay with Trypanosoma cruzi, 8.26%; in [5] it was 0%. Further, the Percent Effect in [6] was 12.8%; in the assay filed under Homo sapiens, -21.1%; in assay [7] it was 3.16%; in assay [8] it was 10.3%; in [9] it was -3.67%.
For `c1ccc(-c2noc3c2CN(CC2CC2)CC3)cc1`, the Percent Effect in assay [1] was -4.27%; in assay [2], 2.74%; in assay [3], -7.86%; in [4], -1.17%; with Trypanosoma cruzi, -0.979%; in assay [5], -0.455%. In addition, the Percent Effect in [6] was 6.92%; in the assay listed under Homo sapiens, 11.2%; in assay [7] it was 4.3%; in assay [8] it was 10%; in [9] it was 0.0734%.
Turning to `Cn1cnnc1C1CCCN(C(=O)NCCOc2ccccc2)C1` (stereo unspecified), the Percent Effect in assay [1] was -3.04%; in assay [2] it was 23.4%; in assay [3], 1.73%; in assay [4] it was -22.3%; in the assay on Trypanosoma cruzi, 4.8%; in [5], -1.47%. Also, the Percent Effect was 15.9% in assay [6]; 16.1% in the assay listed under Homo sapiens; 5.71% in [7]; 21.2% in assay [8]; -12% in [9].
In the case of `COc1cc(CNCc2ccc(C(C)O)cc2)cc2c1OCO2` (stereo unspecified), the Percent Effect in assay [1] was -4.95%; in assay [2], 18.9%; in [3], 2.1%; in [4], 10.4%; in the assay on Trypanosoma cruzi, 8.45%; in assay [5], 0.185%. Besides, the Percent Effect in assay [6] was 20.8%; in the assay filed under Homo sapiens it was 15.6%; in [7], 9.9%; in assay [8] it was 28.1%; in assay [9] it was -9.5%.
With `Clc1snnc1CN1CCOC(CNc2cccnn2)C1` (stereo unspecified), the Percent Effect in [1] is 0.0334%; in [2] it was -2.6%; in assay [3], -5.26%; in assay [4], 8.04%; in the assay on Trypanosoma cruzi, 5.8%; in assay [5] it was 5.34%. The Percent Effect was 1.18% in [6]; -0.834% in the assay filed under Homo sapiens; 4.85% in assay [7]; 12.2% in assay [8]; -5.35% in [9].
Consider `CC(C)c1nc2c(n1C)CCN(CC(=O)Nc1nccs1)C2`, for which the Percent Effect in [1] was -4.97%; in assay [2], 15.6%; in [3], 1.78%; in [4], -4.17%; in the assay with Trypanosoma cruzi it was -0.686%; in [5], 3.58%. Moreover, the Percent Effect in assay [6] is 15.3%; in the assay listed under Homo sapiens it was -3.14%; in assay [7], 9.52%; in assay [8] it was 21.2%; in assay [9], -18%.
In the case of `CC(C(=O)NCCCN1CCCCCC1=O)n1cncn1` (stereo unspecified), the Percent Effect in assay [1] was -2.32%; in [2], 21.1%; in assay [3], -0.014%; in assay [4], -11.5%; with Trypanosoma cruzi, -1.4%; in assay [5], -5.04%. Further, the Percent Effect is 8.04% in assay [6]; 2.75% in the assay listed under Homo sapiens; 5.42% in assay [7]; 13.6% in assay [8]; -7.45% in assay [9].
`O=C(NCCNc1ncccn1)C1CC(=O)N(CC(F)(F)F)C1` (stereo unspecified): the Percent Effect in assay [1] is -0.757%; in assay [2], 16.2%; in [3], -5.02%; in assay [4], -3.51%; in the assay with Trypanosoma cruzi, -7.26%; in assay [5], -4.81%. Further, the Percent Effect in [6] is 5.59%; in the assay listed under Homo sapiens, 16.5%; in assay [7] it was 9.36%; in assay [8], 13.6%; in assay [9], -6.16%.
Turning to `COc1cccc(N2CCN(C(=O)[C@H](O)C3CCCCC3)CC2=O)c1`, the Percent Effect in [1] was -1.35%; in assay [2], 5.41%; in assay [3], 2.95%; in [4] it was 1.44%; in the assay on Trypanosoma cruzi, 2.32%; in [5] it was 2.38%. For the same compound, the Percent Effect in [6] is 21%; in the assay filed under Homo sapiens, 3.62%; in [7] it was 8.99%; in [8], 17.1%; in assay [9], -2.64%.
With `COc1ccccc1CN1CC[C@H]2C[C@@H](C(=O)N3CCCC3)O[C@H]2C1`, the Percent Effect is 2.23% in assay [1]; 13% in assay [2]; 4.84% in assay [3]; -5.31% in assay [4]; -7.99% in the assay with Trypanosoma cruzi; 4.52% in assay [5]. Further, the Percent Effect in assay [6] is 8.88%; in the assay listed under Homo sapiens, 6%; in assay [7], 6.35%; in [8] it was 14.1%; in [9] it was -7.87%.
In the case of `O=C(c1ccncc1)N1C[C@@H]2CC[C@H](C1)N(C(=O)N1CCOCC1)C2`, the Percent Effect in [1] was -0.807%; in [2], 2.67%; in [3] it was -4.2%; in [4], 3.79%; in the assay on Trypanosoma cruzi, -4.38%; in [5], 4.69%. Also, the Percent Effect in [6] was 15.5%; in the assay listed under Homo sapiens, 10.6%; in [7], 6.01%; in assay [8], 13.6%; in [9], -5.41%.
